aSyn rescue: alpha-synuclein toxicity inhibition in yeast; Yeast expressing alpha-synuclein, growth rescue, BacTiter-Glo, 24 h; hit rate 0.14% among 370,000; Potency, µM (series often up to 46.1 µM), inactives show at the top dose growth rescue (activation), most hits filed as activators; also: potency is read from the fitted curve at half-maximal effect; % of control where 0% means no effect; nearly all actives have a fitted effect of over 65% in size
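Readout is rescue of growth in alpha-synuclein-expressing yeast, so inhibitors of toxicity appear as activators. Growth after 24 hr at 30 deg C in galactose medium is quantified by luminescence.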
Abeta rescue: restores growth of yeast expressing A-beta42 peptide. AID 1347071. Potency, µM (series often up to 46.1 µM), usual class: activators. yeast expressing A-beta42, growth rescue, OD600, 48 h; response scale: 0% DMSO, 100% iron-clioquinol control. hit rate 0.063% among 410,000; also: potency is read from the fitted curve at half-maximal effect; nearly all actives have a fitted effect of over 55% in size
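Yeast growth medium received pinned compounds, then yeast cells expressing toxic A-beta were added; plates incubated at 30 C for 48 hr. Growth read as absorbance at 600 nm, normalized to DMSO and equimolar FeCl3 plus clioquinol controls.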
IDH1 R132H inh: inhibitors of human mutant IDH1 R132H; O75874; IDH1-R132H enzyme, NADPH consumption, diaphorase/resazurin fluorescence; Potency, µM (doses to about 76.6 µM), for the others: at the top dose activity change, negative = inhibition, most hits filed as inhibitors; hit rate 0.093% among 390,000; AID 602179; also: potency is read from the fitted curve at half-maximal effect; % is scaled to controls: 0 for no effect and ±100 for the full control effect; nearly all actives have a fitted effect of over 65% in size
Target sequence (O75874 whole entry R132H, stated change not applied): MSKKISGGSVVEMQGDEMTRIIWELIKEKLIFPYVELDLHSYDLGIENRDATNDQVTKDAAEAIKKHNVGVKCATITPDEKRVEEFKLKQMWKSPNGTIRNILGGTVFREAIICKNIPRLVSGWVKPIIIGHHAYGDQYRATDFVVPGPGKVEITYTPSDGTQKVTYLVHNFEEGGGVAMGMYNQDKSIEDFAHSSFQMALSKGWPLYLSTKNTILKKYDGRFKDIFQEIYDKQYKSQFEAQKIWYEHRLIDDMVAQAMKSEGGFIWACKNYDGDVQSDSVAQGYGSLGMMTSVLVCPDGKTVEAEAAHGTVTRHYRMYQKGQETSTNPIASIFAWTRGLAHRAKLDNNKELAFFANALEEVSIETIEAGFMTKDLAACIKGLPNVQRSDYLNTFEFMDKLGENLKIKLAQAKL
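IDH1-R132H (0.5 ug/mL) preincubated 30 min with compound, then NADPH (0.016 mM) and alpha-KG (2 mM) added; 80 min at RT, pH 7.5. Remaining NADPH coupled via diaphorase/resazurin to fluorescence (540/590 nm); concentration-response curves normalized to no-enzyme control.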
TDP43 rescue: inhibitors of TDP-43 toxicity in yeast. TDP-43 expressing yeast growth rescue, BacTiter-Glo, 24 h. Potency, µM (series often up to 46.1 µM), for inactives: at the top dose growth rescue (activation), hits mostly activators. hit rate 1.8% among 410,000; also: potency is read from the fitted curve at half-maximal effect; % of control where 0% means no effect; nearly all actives have a fitted effect of over 50% in size
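Luminescence from BacTiter-Glo reports growth of TDP-43-expressing yeast after 24 hr at 30 deg C with compound. Cells were raffinose-pregrown to mid-log, then seeded in galactose medium at OD600=0.02.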
FUS suppressor: rescues growth of FUS-expressing yeast. Potency, µM (titrated, usually from 76.6 µM), hits mostly activators. S. cerevisiae FUS-expressing, growth rescue, OD600, 24 h. hit rate 0.24% among 390,000;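 also: potency is read from the fitted curve at half-maximal effect; plate controls were DMSO vehicle for no effect and reference control for full effect; nearly all actives have a fitted effect of over 55% in size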
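Steps: raffinose overnight preculture; dilution to OD 0.005 in 2% galactose minimal medium; compound addition (concentration series); 24hr at 30C, 99% humidity; absorbance read at 600 nm.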
LDHA inh: LDHA (human) enzyme inhibition; hit rate 0.15% among 480,000; P00338; purified LDHA, NADH/diaphorase-resazurin fluorescence; stronger effect = lower value; activity change, % (values are at about 110 or 230 µM); AID 1347041; in the data active = activity change below about -30%; inconclusive = mostly about -25% to -30%;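 also: plate controls were DMSO wells for no effect and wells without enzyme for full effect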
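Resorufin fluorescence (ex540/em590), read at 0 and 20 min after diaphorase/resazurin addition, reports the NADH left after a 5 min room-temperature reaction of 2 nM human LDH5 with 0.06 mM NADH and 0.2 mM pyruvate.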
* hit, by the source's call; i = inactive; ? = inconclusive; nt = no result given; ! = not active in a repeat. Rows were chosen to be rich in hits. Some 2% of all compounds tested hit in one or more screens of this group. Unless noted, calls follow the shape of the dose curve; as a rule, active = well fitted curve in the direction sought with a large enough effect; inconclusive = small, poorly fitted or top-dose-only effect, or another doubt; inactive = no such curve, though single readings can be large; an effect the other way counts as inactive or inconclusive.

SMILES | aSyn rescue | Abeta rescue | IDH1 R132H inh | TDP43 rescue | FUS suppressor | LDHA inh
O=C(/C=C/c1ccco1)N1CCCC(c2ccccc2)C1 (configuration not stated) | 2.4% | i | 5.8% | -3.0% | i | 1.0
Cc1cc(N2CCN(C(C(=O)O)c3c[nH]c4ccc(Br)cc34)CC2)nc2ccccc12 (configuration not stated) | nt | nt | nt | nt | nt | 0.6
COc1cc(OC)cc(C(=O)NCCc2csc(-c3ccc(C(F)(F)F)cc3)n2)c1 | nt | i | 7.2% | 17.8µM* | i | 8.0
O=C(CCl)N1c2ccccc2Oc2ccc3ccccc3c21 | -42.6% | i | 24.9% | ? | ? | 38.0
Oc1ccc2c(c1)OCCOCCOc1cc(O)ccc1OCCO2 | nt | nt | nt | nt | nt | 50.3
COc1ccc(/C=C2\SC(=O)NC2=S)cc1OC | -15.9% | i | -15.3% | 8.91µM* | i | -6.3
CCCCCSc1nc2c(c(=O)[nH]c(=O)n2C)n1C | 0.1% | i | -5.9% | 2.6% | i | -6.3
O=C(O)c1cnc(-c2ccccc2)nc1Sc1ccc(Cl)cc1 | 8.8% | i | -5.2% | -9.9% | i | -9.7
COc1ccc(C2c3[nH]c4ccccc4c3CCN2C(=O)CCC2CCCC2)cc1 (configuration not stated) | nt | i | -12.3% | -1.2% | i | -1.6
CC(CCC(C)[n+]1cccc(Br)c1)[n+]1cccc(Br)c1 (configuration not stated) | -10.4% | nt | nt | nt | nt | -30.5*
CCOc1cccc(/C=C/c2ccc3cccc(O)c3n2)c1O | -3.0% | i | 11.4% | 11.2µM* | i | 12.8
Cc1cc(C(=O)CSc2nnc(-c3ccccc3)n2C)c(C)n1C | -5.1% | i | 3.1% | -16.6% | i | -1.3
Cc1sc(NC2CCCC2)nc1-c1ccc(NS(C)(=O)=O)cc1 | nt | nt | nt | nt | nt | -1.2
O=C(CCCC(=O)c1ccccc1)Nc1ccc(F)cc1 | -8.3% | i | 13.7% | 5.62µM* | i | -6.3
O=[N+]([O-])c1cccc(-c2ccc(/C=N/NC(=S)Nc3cccc(F)c3)o2)c1 | -6.6% | ? | -8.8% | 17.8µM* | i | -7.7
Cn1ccnc1C(NC(=O)Cc1ccc(-c2ccccc2)cc1)c1ccc(Cl)cc1 (configuration not stated) | nt | nt | nt | nt | nt | 4.5
OCCNC(=S)Nc1ccc(F)cc1 | nt | nt | nt | nt | nt | 1.0
CCOC(=O)N1CCN(C(=O)C[C@@H]2C[C@@]3(C(=O)OCC)CCC=C3N(Cc3ccc(Cl)cc3Cl)C2=O)CC1 | 20.7% | i | nt | 22.4µM* | ? | 1.4
O=S(=O)(c1cccc2nsnc12)N1CCN(c2ccccc2F)CC1 | 13.7% | i | 7.7% | 15.8µM* | i | -5.4
CC(=O)c1sc(NC(=O)c2ccc(Br)o2)nc1C | -1.8% | i | 10.7% | 11.2µM* | i | -2.1
COc1ccc(-c2nnc(SCc3ccccc3F)o2)cc1 | 5.1% | i | 6.1% | 11.2µM* | i | -0.8
Nc1cccc(C(=O)Nc2ccc(N)cc2Cl)c1 | -0.5% | i | -1.0% | -16.1% | i | 1.9
CCOc1cc(CNC(=O)c2ncoc2-c2ccc(C)s2)cc(OCC)c1OCC | nt | nt | nt | nt | nt | 13.0
N/C(=N\OC(=O)c1ccccc1Cl)c1cccc([N+](=O)[O-])c1 | -32.3% | i | 9.4% | 11.2µM* | i | -5.2
COc1ccc(OCC(=O)O/N=C(\N)c2ccc(OC)c(OC)c2)cc1 | 2.6% | i | 1.2% | 19.9% | i | 2.2
SMILES | aSyn rescue | Abeta rescue | IDH1 R132H inh | TDP43 rescue | FUS suppressor | LDHA inh
COc1cccc(Cn2c(=O)c3sccc3n(CC(=O)N(C)C3CCCCC3)c2=O)c1 | nt | nt | nt | nt | nt | -9.5
COc1ccc2ccccc2c1C(=O)/C=C\c1ccoc1 | ? | i | -1.3% | 11.2µM* | i | 10.4
CCCCCN(C(=O)CCC(=O)OC(C)C(=O)c1ccc(Cl)cc1)c1c(N)n(CCCC)c(=O)[nH]c1=O (configuration not stated) | 1.5% | i | -6.5% | -3.6% | 31.6µM* | -11.2
CCCCOc1ccc(C(=O)NCC2(c3ccccc3)CCOCC2)cc1 | 1.9% | i | 4.7% | 15.8µM* | ? | -0.7
Cc1ccc(CN2C(=O)C(Cc3ccccc3)Nc3ncnc(N4CCN(c5ccccc5)CC4)c32)cc1 (configuration not stated) | 19.1% | i | 9.4% | -14.9% | 25.1µM* | 1.7
CCOc1ccc(C(C)=O)cc1COC(=O)C(C)NC(=O)c1ccccc1 (configuration not stated) | nt | nt | nt | nt | nt | -8.7
Cc1cc2cc(NS(=O)(=O)c3ccc(C(C)(C)C)cc3)ccc2[nH]1 | nt | nt | nt | nt | nt | 0.2
CC(SC#N)C(=O)C12CC3CC(CC(C3)C1)C2 (configuration not stated) | 6.2% | i | 10.0% | 11.2µM* | i | 1.1
COc1cccc(OCc2cc(C3C(C#N)=C(N)Oc4n[nH]c(C)c43)ccc2OC)c1 (configuration not stated) | nt | nt | nt | nt | nt | -7.0
c1ccc(Cc2nn3c(Cn4nnc5ccccc54)nnc3s2)cc1 | -19.1% | i | 2.2% | -5.2% | i | -6.1
O=C1c2ccccc2C(=O)c2c1oc(C(F)(F)F)c2C(=O)c1ccccc1 | -48.7% | i | 11.5% | 3.55µM* | nt | 37.9
CCNc1nc(Cl)nc(NC2CCCCC2)n1 | -7.9% | i | 3.5% | 12.6µM* | i | -3.7
CCCCCCCCCc1conc1C(=O)/C=C/c1ccco1 | 0.6% | i | nt | 14.3% | i | 1.9
COc1cc2oc3ccccc3c(=O)c2cc1OC | ? | i | 18.9% | 15.8µM* | i | -6.8
CCC(Oc1ccc(F)cc1)C(=O)Nc1nc2c(s1)CCCC2 (configuration not stated) | nt | ? | -0.6% | 11.2µM* | i | -0.7
O=C(COC(=O)/C=C/c1cccc(Cl)c1)NC1CC1 | -8.1% | i | -10.4% | 25.5% | i | -11.4
Cn1c(COc2ccccc2Cl)nnc1SCCOc1ccc(Cl)cc1 | nt | nt | nt | nt | nt | -1.1
CCn1c(COc2ccc(C)cc2)nc2ccccc21 | 5.6% | i | 3.3% | 11.2µM* | i | 0.3
Cc1cccc(-n2nnnc2S(C)(=O)=O)c1 | nt | i | 3.0% | 17.8µM* | i | -2.4
O=C(Nc1ccc2oc(-c3ccc(-c4ccccc4)cc3)nc2c1)c1ccco1 | nt | nt | nt | nt | nt | -14.2
O=[N+]([O-])c1cc(S(=O)(=O)Oc2ccccc2)ccc1Cl | -5.7% | i | 7.1% | 11.2µM* | nt | 8.0
COc1ccc2c(c1)CCC/C2=N/OC(=O)c1ccccc1OC | -10.0% | i | -0.8% | 15.8µM* | i | 1.2
O=C(c1ccccc1)N1c2ncnn2C2(CCCCC2)[C@@H]2CCCC[C@@H]21 | nt | i | 0.0% | 35.5µM* | i | -7.2

Screens (PubChem BioAssay)
